Results reported in ChEMBL document CHEMBL3433997, “St. Jude Leishmania screening dataset” (2016).

How the values were obtained:
Assay type in all cases: functional
[1] = target: Solute carrier family 2, facilitated glucose transporter member 1 (Homo sapiens) (UniProt P11166); test: ST_JUDE_LEISH: Cytotoxicity at 2uM final concentration against transgenic Leishmania Mexicana promastigotes LmGLUT1 that are glucose transport deficient and complemented with the human glucose transporter GLUT1. Activity is measured by DNA content using SYBR green in vitro
Solute carrier family 2, facilitated glucose transporter member 1 (Homo sapiens), sequence (P11166 whole entry): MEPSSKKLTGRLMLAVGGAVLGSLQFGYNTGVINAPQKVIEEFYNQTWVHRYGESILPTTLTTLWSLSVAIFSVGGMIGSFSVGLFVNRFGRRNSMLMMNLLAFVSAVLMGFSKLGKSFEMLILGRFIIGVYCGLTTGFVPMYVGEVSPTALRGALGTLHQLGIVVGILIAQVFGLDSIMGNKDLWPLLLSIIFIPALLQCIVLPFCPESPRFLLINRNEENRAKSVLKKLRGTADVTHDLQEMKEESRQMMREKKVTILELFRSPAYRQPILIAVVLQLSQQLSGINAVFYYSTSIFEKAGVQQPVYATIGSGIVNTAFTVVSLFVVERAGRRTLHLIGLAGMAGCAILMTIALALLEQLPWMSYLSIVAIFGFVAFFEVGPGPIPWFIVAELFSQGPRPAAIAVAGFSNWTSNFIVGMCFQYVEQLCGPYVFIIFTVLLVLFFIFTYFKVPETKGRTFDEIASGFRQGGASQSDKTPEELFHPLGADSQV

[2] = target: Hexose transporter 1 (Plasmodium falciparum) (UniProt O97467); test: ST_JUDE_LEISH: Cytotoxicity at 2uM final concentration against transgenic Leishmania Mexicana promastigotes LmPfHT that are glucose transport deficient and complemented with the Plasmodium falciparum hexose transporter. Activity is measured by DNA content using SYBR green in vitro
[3] = target: Glucose transporter (Leishmania mexicana) (UniProt O61059); test: ST_JUDE_LEISH: Cytotoxicity at 2uM final concentration against transgenic Leishmania Mexicana promastigotes LmGT2 that are glucose transport deficient and complemented with the L. Mexicana glucose transporter 2. Activity is measured by DNA content using SYBR green in vitro

| Structure (SMILES) | inhibition [1] | inhibition [2] | inhibition [3] |
| --- | --- | --- | --- |
| O=C(c1ccccc1)N1CCC[C@](CCCN2CCN(c3ccccc3O)CC2)(c2ccc(Cl)c(Cl)c2)C1 | 5.1% | 4.13% | 5.99% |
| CCCN1CCN(CCCNC(=O)c2cc3c(Cl)nc4ccc(C)cc4c3s2)CC1 | -1.56% | 1.08% | -1.97% |
| COc1ccc(-c2ccc(NC(=O)c3ccc(F)cc3)cc2)cc1CN1CCCN(C)CC1 | 6.26% | 3.81% | 2.87% |
| CC(CN(C)C)C(=O)Nc1ccc(-c2ccc(-c3nc4cc(C(F)(F)F)ccc4[nH]3)cc2)cc1 (stereo not drawn) | 12.9% | 11.6% | 9.66% |
| CCCCc1cc(Cc2cnc(N)nc2N)cc(OC)c1OC | 3.17% | 2.41% | 0.98% |
| COc1ccc(CCNCCCCCCNCCc2ccccc2Cl)cc1OC | 1.25% | 0.29% | 1.91% |
| C=CCOc1ccc(-c2c(C)[nH]c(C)c(Br)c2=O)cc1 | 2.12% | 2.01% | -0.17% |
| COc1ccc(CN2CCC(CNCCc3ccccc3Oc3ccccc3)CC2)cc1 | -1.06% | -1.31% | -2.59% |
| CC1(C)NC(N)=NC(=N)N1OCc1cccs1 | 10.6% | 7.52% | 7.36% |
| CCc1cn2c3c(cc(C(=O)N[C@@H](Cc4cc(F)cc(F)c4)[C@H](O)CNC4CCOCC4)cc13)N(C)S(=O)(=O)CC2 | 0.86% | -1.91% | -0.48% |
| O=C(Nc1cccc(Cl)c1Cl)NC1CCN(Cc2cccc(O)c2)CC1 | 3.63% | 2.13% | 2.32% |
| CN(C)Cc1cccc(-c2ccc3ccnc(N)c3c2)c1 | 1.78% | 3.34% | 1.17% |
| N=C(N)NN=C1C=Cc2cccc3cccc1c23 | -1.8% | 2.26% | -2.92% |
| Cc1ccc(/C=C/C(=O)NCCCCCN2CCCN(C(=O)Nc3ccc(Cl)c(Cl)c3)CC2)cc1 | 1.97% | 2.34% | 4.4% |
| CN1CCN(CCCN(Cc2cccc(-c3ccc(CNC4CCCC4)cc3)c2)C(=O)/C=C/c2ccccc2)CC1 | 6.1% | 7.29% | 4.93% |
| COc1ccc(NC(=O)N2CCCN(CCCCCNC(=O)/C=C/c3ccc(Cl)cc3)CC2)cc1Cl | 2.15% | 2.96% | 0.93% |
| CCNc1cc(C(=O)N[C@@H](Cc2ccccc2)[C@H](O)CNC(C)(C)Cc2ccccc2)cc(N2CCCC2=O)c1 | 3.58% | 0.61% | 0.81% |
| Cn1nccc1C(=O)NCCNCc1cccc(-c2ccc(-c3nc4ccccc4[nH]3)cc2)c1 | 0.23% | 0.79% | -1.98% |
| CNCCNCc1ccc(-c2cccc(-c3nc4cc(F)ccc4[nH]3)c2)cc1 | 2.53% | 3.78% | 3.03% |
| C=CCN(c1ccc(OC)cc1)S(=O)(=O)c1ccc(Cl)c(C(=O)Nc2cccc(C#N)c2)c1 | -1.28% | 4.89% | 4.17% |
| CC(CCc1ccccc1)NCC(O)c1ccc2c(c1)S(=O)(=O)c1ccccc1N2 (stereo not drawn) | 1.67% | 1.25% | 2.14% |
| Cc1ccc(-n2c(C)cc(C(=O)CN3C(=O)NC(Cc4ccccc4)C3=O)c2C)cc1 (stereo not drawn) | 0.81% | -1.87% | 0.55% |
| CCCCCCNC[C@@H](O)[C@H](Cc1ccccc1)NC(=O)c1cc(NCC)cc(N2CCCCS2(=O)=O)c1 | 1.43% | 1.73% | 5.06% |
| c1cc2[nH]c(CCCc3nc4cc(C5=N[C@H]6CCCC[C@H]6N5)ccc4[nH]3)nc2cc1C1=N[C@@H]2CCCC[C@@H]2N1 | 0.97% | 1.75% | 0.34% |

| Structure (SMILES) | inhibition [1] | inhibition [2] | inhibition [3] |
| --- | --- | --- | --- |
| COc1ccc2[nH]c(C(=O)Nc3cccc(-c4ccc(CN(C)C)cc4)c3)cc2c1 | 3.16% | 1.78% | -0.5% |
| O=C(Nc1ccc(OC2CCN(Cc3ccc(F)cc3)C2)cc1)c1cccs1 (stereo not drawn) | -3.81% | -1.65% | -0.11% |
| COc1ccc(C(=O)N2CCC(CN3CCOC(c4ccccc4)(c4ccccc4)C3)CC2)cc1 | 0.77% | 2.13% | 2.45% |
| O=C(Nc1ccc(-c2ccccc2)cc1)Nc1cccc(Cn2nc(Cl)c(N3CCCNCC3)cc2=O)c1 | 3.71% | 0.49% | 0.24% |
| COc1ccc(Nc2ncc3c(-c4cccc(NC(=O)c5ccc(N)cc5)c4)c[nH]c3n2)cc1OC | 9.74% | 8.84% | 7.97% |
| Cc1nc(N2CCC(C)CC2)c2c3c(sc2n1)CCCC3 | 2.21% | 2.09% | 0.47% |
| c1ccc2cc3c(NCCN4CCOCC4)ccnc3cc2c1 | 7.07% | 6.74% | 7.2% |
| Cc1cc(NC(=O)NCCN2CCC(NS(=O)(=O)c3ccc(C(F)(F)F)cc3)C2)c2ccccc2n1 (stereo not drawn) | 11.8% | 11.8% | 7.4% |
| CN1CCN(CCc2ccc3nc(-c4csc(Cc5cc(Cl)ccc5OCc5ccccc5)n4)[nH]c3c2)CC1 | 0.84% | 2.08% | -1.4% |
| Cc1nc(C)c(-c2ccc(C(=O)c3ccc(Cl)cc3)cc2)c(O)c1Br | 1.02% | 1.24% | 0.57% |
| COc1ccc(-c2ccc(NC(=O)c3cccc(Cl)c3)cc2)cc1CN1CCN(C)CC1 | 6.52% | 4.97% | 3.15% |
| Cc1cccc2nc(-c3ccc(-c4cccc(CN5CCC(CO)CC5)c4)s3)[nH]c12 | 1.48% | 0.4% | 1.75% |
| CCOc1cc(C(=O)N[C@@H](Cc2ccccc2)[C@H](O)CNCc2cc(OC)cc(OC)c2)cc(N2CCCCS2(=O)=O)c1 | 0.3% | -0.68% | -1.52% |
| CCOc1ccc2c(=NN=Cc3cc(OC)c(OC)c(OC)c3)cc(C)[nH]c2c1 | 2.5% | 1.22% | -0.3% |
| O=C(/C=C/c1ccc(Cl)cc1)NCCCCCN1CCN(C(=O)Nc2ccc(Cl)c(C(F)(F)F)c2)CC1 | 4.45% | 5% | 3.42% |
| Cc1cccc2nc(-c3cccc(-c4ccc(NC(=O)Cc5ccon5)cc4)c3)[nH]c12 | 14.2% | 12.3% | 10.8% |
| CCN1CCCC(Nc2ccnc3cc4ccccc4cc23)C1 (stereo not drawn) | 4.12% | 4.34% | 4.81% |
| Clc1ccc(CNc2ccnc(NCc3ccc4c(c3)OCCCO4)n2)c(Cl)c1 | 4.44% | 5.76% | 3.69% |
| COc1ccc2nc3cc(Cl)ccc3c(NCCNCC(O)CO)c2n1 (stereo not drawn) | 7.93% | 6.76% | 5.98% |
| CCNc1cc(C(=O)N[C@@H](Cc2ccccc2)[C@H](O)CNCCc2cc(OC)cc(OC)c2)cc(N2CCCCS2(=O)=O)c1 | 7.06% | 4.2% | 10% |
| COc1cc2ccccc2cc1OCCCN1CCN(CC(c2ccc(F)cc2)N2CCN(C(C)C)CC2)CC1 (stereo not drawn) | -2.97% | -0.78% | 2.29% |
| CCn1cnc2c(N3CCCS3(=O)=O)cc(C(=O)N[C@@H](Cc3ccccc3)[C@H](O)CNC(C)(C)c3cccc(C(F)(F)F)c3)cc21 | 3.01% | 2.45% | 2.04% |
| CS(=O)(=O)N1CC2(CCN(CCC(NC(=O)NCc3ccccc3Cl)c3ccc(Cl)c(Cl)c3)CC2)c2ccccc21 (stereo not drawn) | 1.26% | 1.46% | 1.78% |
| CC1CN(c2cnn(Cc3cccc(NC(=O)Nc4ccc(F)cc4[N+](=O)[O-])c3)c(=O)c2Cl)CC(C)N1 (stereo not drawn) | -2.05% | 1.66% | -0.22% |

| Structure (SMILES) | inhibition [1] | inhibition [2] | inhibition [3] |
| --- | --- | --- | --- |
| Cc1ccc(C(=O)Nc2ccc(-c3nc4ccccc4[nH]3)cc2)cc1S(=O)(=O)N1CCOCC1 | 2.29% | 1.71% | 0.77% |
| CCCNc1nc(Nc2ccccc2C)nc2ccccc12 | 38.1% | 33.5% | 13.8% |
| Cn1nc(-c2cccc(CNCc3ccccc3)c2)c2cnc(NC3CCCC3)nc21 | -0.97% | 0% | -1.01% |
| O=C(Nc1cccc(Cl)c1Cl)Nc1ccnc2ccccc12 | 7.59% | 7.42% | 5.95% |
| O=C(CCCCCNC(=O)c1ccc(O)c(-c2ccc(Cl)c(Cl)c2)c1)NCc1cccc(C(F)(F)F)c1 | -1.4% | -1.74% | -4.05% |
| CC(C)CCNCc1c(O)ccc2ccccc12 | -2.54% | -0.86% | 3.37% |
| CCCCNc1c(C(=O)OCC)c(C)nc2c1[nH]c1ccccc12 | 3.19% | 4.14% | -0.65% |
| NC(=O)COc1cccc2c1CCN(CCN1CCC(NC(=O)c3ccc(-c4ccc(Cl)cc4)cc3)CC1)C2 | 1.06% | 4.42% | 2.71% |
| O=c1[nH]c2ccc(Nc3nccc(NCCc4ccccc4)n3)cc2[nH]1 | 1.91% | 4.94% | 5.12% |
| Cc1[nH]c(C)c(-c2ccc(-c3ccccc3Cl)nc2)c(=O)c1Cl | 3.05% | 3.94% | 3.11% |
| Fc1cc(Cl)ccc1Nc1ccnc2cc(-c3scnc3CNCCN3CCOCC3)ccc12 | 2.02% | 1.16% | 0.33% |
| CC(C)CCNC(=N)c1ccc(OCCCCCOc2ccc(C(=N)NCCC(C)C)cc2)cc1 | 12.4% | 12.5% | 8.15% |
| CC(C)NCc1ccc(-c2ccc(NC(=O)c3ccc(Cl)cc3)cc2)cc1 | 19.7% | 16.2% | 16.1% |
| CC(C)Oc1ccc(CCCON2C(=N)N=C(N)NC2(C)C)cc1 | 20.8% | 28.2% | 19% |
| CCCCCN1CCCN(Cc2cccc(NC(=O)c3ccc4ccccc4c3)c2)CC1 | 4.56% | 4.49% | 4.95% |
| O=C(Nc1cccc(C2=NCCN2)c1)Nc1cccc(C2=NCCN2)c1 | 1.69% | 5.37% | 1.1% |
| CCN(CC)CCN(Cc1ccc(-c2ccc(C(F)(F)F)cc2)cc1)C(=O)Cn1cc(Cc2cnn(C)c2)c(=O)nc1/C=C/c1ccc(F)cc1 | 1.22% | 1.54% | 2.56% |
| COc1ccc(CNC(=O)c2cnc3c(O)cccc3c2Nc2cccc(NC(=O)c3ccc(F)cc3)c2)cc1 | 76% | 78.5% | 75.3% |
| COc1ccc2nccc([C@@H](O)CN3CCC(NC(=O)/C=C/c4ccc(F)c5ccccc45)CC3)c2c1 | 8.56% | 5.8% | 5.26% |
| CN1CCN(CC(=O)Nc2ccc(-c3cccc(-c4nc5cc(C(F)(F)F)ccc5[nH]4)c3)cc2)CC1 | 0.66% | 1.68% | -1.43% |
| CC(CNc1nc(NCC(c2ccccc2)c2ccccc2)c2nc[nH]c2n1)c1ccccc1 (stereo not drawn) | 3.92% | 5% | 3.73% |
| O=[N+]([O-])c1cccc(CNC2CCN(Cc3ccc(Cl)c(Cl)c3)CC2)c1 | 7.37% | 4.47% | 7.35% |
| Cc1cc(N2CCCC2)nc(Nc2ccc(NC(=O)COc3ccccc3)cc2)n1 | 6.11% | 6.84% | 2.07% |
